Screens (PubChem)
Rows were chosen to be rich in hits. Some 32% of all compounds tested hit in one or more screens of this group.
CYP2C9 activ = human CYP2C9 activators, primary screen, biochemical, luminescence | AID 1024, 2008 | Cytochrome P450 2C9 (Homo sapiens), P11712 | 96,000 tested, 1.4% active | activation factor at 5 µM | recombinant CYP2C9, luciferin-H conversion; stronger effect = higher value; factor 1 = untreated enzyme, 0 = blocked;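 active = activation factor of 2 or more for CYP2C9 at a 5 µM dose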
Target sequence (P11712 whole entry, looked up): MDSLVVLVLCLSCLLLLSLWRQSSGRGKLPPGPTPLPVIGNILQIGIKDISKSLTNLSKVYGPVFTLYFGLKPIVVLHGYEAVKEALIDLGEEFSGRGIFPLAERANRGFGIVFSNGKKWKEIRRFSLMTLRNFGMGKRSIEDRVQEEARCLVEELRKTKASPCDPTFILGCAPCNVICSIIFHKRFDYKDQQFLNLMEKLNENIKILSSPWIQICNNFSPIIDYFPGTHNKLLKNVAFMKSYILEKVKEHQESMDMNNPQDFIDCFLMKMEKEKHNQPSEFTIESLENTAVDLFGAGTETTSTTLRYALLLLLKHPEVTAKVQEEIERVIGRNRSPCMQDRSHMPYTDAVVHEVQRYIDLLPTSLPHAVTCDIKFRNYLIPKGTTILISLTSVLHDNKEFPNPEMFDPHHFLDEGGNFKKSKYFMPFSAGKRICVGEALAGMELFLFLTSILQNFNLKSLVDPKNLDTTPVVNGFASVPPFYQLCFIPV
CYP2C19 inh = blockers of cytochrome P450 2C19 activity – biochemical, luminescence, ADME assay, primary screen; CYP2C19 Supersomes, luciferin-H EGE luminescence, 30 min; AID 778, 2007; inhibition, % at 5 µM; P33261; 96,000 tested, 21% active;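 active = CYP2C19 inhibition above a set limit at 5 µM in the primary screen, cut at about 50% in these data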
PostGolgi yeast = phenotypic screen on post-Golgi transport, primary screen. post-Golgi transport phenotypic cell assay. inhibition, % at 10 µM. 98,000 tested, 0.9% active. AID 739, 2007;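 note: yeast cells grown in 1536-well plates; yeast grown about 18 h at 30C before absorbance read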
CYP2C9 inhib = blockers of cytochrome P450 2C9 activity – biochemical, luminescence, ADME assay, primary screen; CYP2C9 Supersomes, luciferin-H conversion; 96,000 tested, 20% active; inhibition, % at 5 µM; P11712;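 active = blocking of liver enzyme CYP2C9 beyond about 50% at 5 µM, limit read from the data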
PostGolgi ctrl = growth inhibition of yeast control strain, primary screen, counter-screen for post-Golgi transport modulator project; inhibition, % at 10 µM; AID 738, 2007; 98,000 tested, 5% active; efflux-deficient yeast background strain, growth absorbance A615, 16 h
CYP2C19 activ = human CYP2C19 activators, primary screen, biochemical, luminescence. Cytochrome P450 2C19 (Homo sapiens), P33261. AID 1025, 2008. 96,000 tested, under 10 active. activation factor at 5 µM. recombinant CYP2C19, luciferin-H EGE luminescence; stronger effect = higher value; 0 = fully inhibited enzyme, 1 = untreated enzyme;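 active = activation factor of at least 2 at 5 µM in the primary screen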
Each line names hits and unclear results; the compound was inactive in the other large screens. Cut-off read from the data, not from the text of the source, unless noted: active = inhibition above about 30%; inactive = the rest.

COC(=O)c1ccc(N2CCC(c3cc(-c4ccc(OC)cc4)n[nH]3)CC2)c([N+](=O)[O-])c1	none
Cc1ccccc1-c1nn2c(-c3ccccc3)nnc2s1	CYP2C19 inh 87, CYP2C9 inhib 56, PostGolgi ctrl 41
CC(Sc1ccc(Cl)cc1)C(=O)Nc1ccc(S(=O)(=O)N2CCOCC2)cc1 (centres undefined)	CYP2C9 inhib 62.1
O=C(C1CCC1)N1CCc2cc(S(=O)(=O)NC3CCCC3)ccc21	CYP2C19 inh 71.5, CYP2C9 inhib 82.9
Cc1ccc2oc(=O)n(Cc3ccccc3OC(C)C)c2c1	CYP2C19 inh 85.5, CYP2C9 inhib 85.4
CCOC(=O)c1c(N)sc2c(OC)c(Br)ccc12	CYP2C9 inhib 63, PostGolgi ctrl 44
Cc1cccc(OCC(O)CN2CCN(C3CCCCC3)CC2)c1 (centres undefined)	none
CSc1nc(-c2ccccc2)nc(N)c1C(C)=O	CYP2C9 inhib 62.7
COc1ccccc1NC(=O)N(CCN(C)C)Cc1cc2cc(C)ccc2[nH]c1=O	none
Cc1ccc(S(=O)(=O)Nc2cc(C)c(O)c(S(=O)(=O)c3ccc(C)cc3)c2)cc1	CYP2C9 inhib 76.7
CCOC(=O)CN(C(=O)Cn1nnc(-c2ccc(C)cc2)n1)C(CC)C(=O)NC1CCCC1 (centres undefined)	none
CCC(NS(=O)(=O)c1ccc(C)cc1)C(=O)N1CCC2(O)CCCCC2C1 (centres undefined)	none
COc1ccccc1-c1noc(-c2ccccc2C(=O)Nc2cccnc2)n1	none
CC1CCCN(C(=O)Cc2ccc(F)cc2)C1 (centres undefined)	CYP2C19 inh 73
CSc1nc(C)cc(OCNC(=O)c2cccs2)n1	none
CCOC(=O)C1C(=O)NC(SCC(=O)Nc2nccs2)=C(C#N)C1c1ccccc1OCC (centres undefined)	none (no result: CYP2C9 activ, CYP2C19 inh, CYP2C9 inhib, CYP2C19 activ)
C=CCON1C(=O)c2ccccc2C1=O	none
CN(CC1CCCO1)S(=O)(=O)c1ccc(C(=O)Nc2nc(-c3ccccn3)cs2)cc1 (centres undefined)	none
O=C(Nc1ccc(Cl)cc1)N(Cc1cccs1)Cc1cccs1	PostGolgi ctrl 35
COc1ccccc1N(CC(=O)NCCSC(C)(C)C)S(C)(=O)=O	none
CSc1ccc(-c2nnn(Cc3ccccn3)n2)cc1	CYP2C19 inh 66.9
c1csc(CNCCCN2CCOCC2)c1	PostGolgi ctrl 31.2
O=C(N/N=C/c1c(Cl)cccc1Cl)c1ccc(F)cc1	none
Cc1ccc(C)c2[nH]c(=O)c(C(c3nnnn3Cc3ccccc3)N3CCc4ccccc4C3)cc12 (centres undefined)	CYP2C19 inh 85.3, CYP2C9 inhib 72.7
CCOC(=O)c1ccc(NC(=O)CCC2COc3ccccc3O2)cc1 (centres undefined)	CYP2C9 inhib 69
CC(C)c1[nH]nc2c1C(c1ccc(OC(=O)c3ccco3)cc1)C(C#N)=C(N)O2 (centres undefined)	CYP2C19 inh 73.7, CYP2C9 inhib 72.8
COc1ccc(NC(=O)CSc2ccc3c4c(cccc24)C(=O)c2ccccc2-3)cc1	CYP2C9 inhib 84
COc1ccc(S(=O)(=O)NC(CC(=O)NCC2CCCO2)c2ccco2)cc1 (centres undefined)	none
CN(C)C(=O)c1ccccc1Sc1ccc(Cl)cc1Cl	CYP2C19 inh 94.9, CYP2C9 inhib 57.7
CCOC(=O)/C(C#N)=C(\N)C(C)C(=O)Nc1ccccn1 (centres undefined)	none
COc1ccc(C(=O)Nc2ccc(OC)c(OC)c2)cc1	none
CCCS(=O)(=O)N1CCC(C(=O)NCC2CCCO2)CC1 (centres undefined)	none
CCCn1cnc2cc(NCc3cccc(OC)c3)ccc21	CYP2C19 inh 59
O=C(Nc1ccccc1Oc1ccccc1)C1CC1	CYP2C19 inh 70
CCOC(=O)C1CCN(C(c2cc3ccc(C)cc3[nH]c2=O)c2nnnn2C2CCCCC2)CC1 (centres undefined)	CYP2C19 inh 79, CYP2C9 inhib 84
Cc1ccc(CN(C(=O)CNC(=O)c2cccs2)C(C(=O)NCC2CCCO2)c2ccccc2)cc1 (centres undefined)	none
Cc1nnc(SCC(=O)c2cc(C)n(-c3ccc4c(c3)OCO4)c2C)s1	CYP2C19 inh 97, CYP2C9 inhib 83
Clc1ccc(CSc2nnc(-c3sccc3-n3cccc3)o2)cc1	none
O=C1OCC(CO)(CO)N=C1NNc1ccccc1Cl	CYP2C19 inh 50.3
CC1(C)NC(=O)N(CN2C(=O)NC(C)(C)C2=O)C1=O	none
COc1ccc(S(=O)(=O)N(C)c2c(C)n(C)n(-c3ccccc3)c2=O)cc1OC	CYP2C19 inh 71.3
Cc1ccc(N(CC(O)COCc2ccco2)S(=O)(=O)c2ccc(C)cc2)cc1 (centres undefined)	CYP2C19 inh 94, CYP2C9 inhib 88
CC(C)Cn1cc(C(=O)N2CCN(c3ccccn3)CC2)c2c3ccccc3n(C)c2c1=O	CYP2C9 inhib 78.3
Cc1cc(-n2nc(C)cc2C)n2nc(C)c(-c3ccc(Cl)cc3)c2n1	none
COc1ccc(NS(=O)(=O)Cc2ccccc2Cl)cn1	CYP2C19 inh 63.8
CC(C)OC(=O)CC(=O)CSc1nc2c(cc1C#N)CCCCC2	CYP2C19 inh 73, CYP2C9 inhib 87
COc1ccccc1OC(=O)c1ccc(SC)cc1OC	none
CC12CCC(C(=O)O)(c3nc(C#N)c(C#N)nc31)C2(C)C (centres undefined)	none
COc1cc(-n2c(C)nc3cc(C(=O)N4CCOCC4)ccc32)cc(OC)c1OC	none
CCCNC(=O)C1CCN(c2nc(C)cc(C)n2)CC1	none
CCOc1ccc2[nH]c(=O)c(CN(Cc3cccs3)Cc3nnnn3C(C)(C)C)cc2c1	none
CCOc1ccccc1-n1c(SCC(=O)N2CCOCC2)nnc1-c1ccccn1	none
O=C(Nc1c(Cl)cc(Cl)cc1C(=O)NCc1cccnc1)c1ccc(Cl)cc1Cl	none
CCOc1ccc(C2=C(C=Nc3c(C)n(C)n(-c4ccccc4)c3=O)C(c3ccc(F)cc3)c3ccccc3O2)cc1 (centres undefined)	CYP2C9 inhib 58.5
Cc1csc(C(=O)O)c1-n1cccc1	none
O=C(CCCOc1ccccc1)NCC1CCCO1 (centres undefined)	none
COc1ccc(CNC(=O)c2ccc(NC(=O)C3CCCO3)cc2)cc1 (centres undefined)	none
O=C(NCCCn1ccnc1)c1ccc(Br)c(S(=O)(=O)N2CCOCC2)c1	CYP2C19 inh 53, CYP2C9 inhib 95
Cc1ccc(S(=O)(=O)N(CCC#N)CCN2CCCC2)cc1	PostGolgi ctrl 30
COc1ccc2cc(CN(CCc3ccccc3)Cc3nnnn3Cc3ccco3)c(=O)[nH]c2c1	CYP2C19 inh 96, CYP2C9 inhib 100
